Screening data from PubChem BioAssay.
CHT allo act = human CHT allosteric activation; CHT-expressing cells, membrane potential dye, choline EC20; hits give high values; LV-AA mutant CHT in HEK293 cells; 310,000 compounds, 0.49% hits; B-score at 10 µM; Q9GZV3; AID 488977;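 active = initial fluorescence not abnormally high and integrated response B-score, plate-corrected, over 3 SD above library mean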
Target sequence (Q9GZV3 whole entry, looked up): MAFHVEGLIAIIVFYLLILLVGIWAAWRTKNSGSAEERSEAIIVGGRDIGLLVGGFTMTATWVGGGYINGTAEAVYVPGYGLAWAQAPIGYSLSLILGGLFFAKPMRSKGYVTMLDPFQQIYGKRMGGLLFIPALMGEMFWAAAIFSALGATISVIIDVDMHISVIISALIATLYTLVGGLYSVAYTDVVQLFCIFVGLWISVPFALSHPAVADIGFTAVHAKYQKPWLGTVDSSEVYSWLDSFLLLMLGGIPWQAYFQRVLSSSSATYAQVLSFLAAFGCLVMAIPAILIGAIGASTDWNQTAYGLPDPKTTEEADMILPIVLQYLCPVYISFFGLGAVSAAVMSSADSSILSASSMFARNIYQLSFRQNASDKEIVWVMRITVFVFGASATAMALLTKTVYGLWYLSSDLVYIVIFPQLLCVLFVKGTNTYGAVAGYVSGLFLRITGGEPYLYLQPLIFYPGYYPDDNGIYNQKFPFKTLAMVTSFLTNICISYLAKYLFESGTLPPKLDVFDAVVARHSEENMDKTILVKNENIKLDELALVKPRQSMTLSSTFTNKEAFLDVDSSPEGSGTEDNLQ
TMEM16A act = mouse TMEM16A channel activation, primary screen; 340,000 compounds, 0.3% hits; Q8BHY3; B-score at 10 µM; HEK293 TMEM16A/YFP-H148Q/I152L, iodide quench fluorescence; hits give low values;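 active = fluorescence-ratio B-score plate-corrected deviation score at least 3 library SD below zero, with starting fluorescence score within 5 deviations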;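 also: channel opened by trigger with iodide after compound preincubation; score built on the fluorescence ratio of max minus min over baseline; more negative score means more quench and so TMEM16A activation or potentiation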
CHT block = inhibits the human high affinity choline transporter | CHT-expressing cells, membrane potential dye, choline response; hits give low values | B-score at 10 µM | 310,000 compounds, 0.86% hits | AID 488975;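 active = B-score over 3 SD under the library average, and starting fluorescence ratio not unusually high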;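 also: choline stimulus applied at its EC90 after an EC20 pre-addition; B-score computed on integrated fluorescence ratio after choline addition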
TMEM16A inh = blocks the mouse calcium-activated chloride channel TMEM16A; Q8BHY3; HEK293 TMEM16A/YFP iodide influx fluorescence, ionomycin; normalized B-score (activity score, 25-100; higher = stronger inhibition) at 10 µM; 310,000 compounds, 1.2% hits;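 active = ratio plate-corrected score three or more library SD toward inhibition, starting fluorescence score within five deviations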;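 also: score derived from kinetic fluorescence span divided by baseline fluorescence per well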
CHT block conf = confirmation of human choline transporter CHT inhibitors; shares compounds with CHT block; CHT-expressing cells, choline membrane potential dye; LV-to-AA substituted CHT, HEK293 cells; CHT activity remaining % of control (hits give low values), % at 10 µM; 2,400 compounds, 70% hits; AID 493221;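 active = choline transporter activity left, mean of duplicates at 10 µM, below buffer-only control mean minus 3 SD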;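 also: depolarization triggered by choline at its EC90 following an EC20 pre-addition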
HEK293 CHT ctr = CHT inhibitor counter-screen hit in parental HEK293 cells | shares compounds with CHT block | membrane potential dye, choline response; active = decrease or increase beyond buffer ±3SD | membrane potential ratio readout (active if shifted either direction beyond buffer ±3SD; no single direction) at 10 µM | 2,400 compounds, 4% hits | AID 493222;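 also: parental cells lack the transporter so any hit is non-specific; ratio is peak minus trough fluorescence over baseline after EC90 choline challenge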
A number is an active result; n = inactive; x = not tested or not shown; ! = a repeat was not active. Rows were chosen to be rich in hits. Some 2.3% of all compounds tested hit in one or more screens of this group.

SMILES | CHT allo act | TMEM16A act | CHT block | TMEM16A inh | CHT block conf | HEK293 CHT ctr
CCCc1cc(=O)oc2cc(OCC(=O)N3C[C@H]4C[C@@H](C3)c3cccc(=O)n3C4)ccc12 | n | n | n | n | x | x
COC(=NC1CCCCC1)C(O)c1c[nH]c2ccccc12 (stereo unspecified) | n | n | n | n | x | x
CC(=O)N1CC(=O)Nc2ccc(C)cc2C1c1ccccc1 (stereo unspecified) | n | n | n | n | x | x
CC1=CC2/C=C(\C)CCC(O)C(O)/C=C/C(=O)C23C(=O)NC(CC(C)C)C3C1C (stereo unspecified) | n | n | -6.53 | n | 24.1% | n
C[N+](C)(C)CCOC(=O)CBr | n | n | -8 | n | -8.4% | n
CCOc1ccccc1CN1C2CCC1CC(c1ccc(C)cc1)C2 (stereo unspecified) | n | n | n | n | x | x
Clc1ccc(C(Cn2ccnc2)OCc2csc3c(Cl)cccc23)c(Cl)c1 (stereo unspecified) | n | n | n | n | x | x
CN(C)C1(CNC(=O)c2ccc(Cl)c(S(=O)(=O)NCc3ccco3)c2)CCCCC1 | n | n | n | n | x | x
Cc1ccccc1N1C(=O)CC(=O)N(c2ccccc2C)C1=O | n | n | n | n | x | x
CCOc1cccc(CNCCc2c(C)[nH]c3ccc(OC(F)(F)F)cc23)c1O | n | n | n | 100 | x | x
Cc1nn(Cc2ccccc2Cl)c(C)c1C(=O)OCC(=O)NC1CCCC(C)C1C (stereo unspecified) | n | n | n | n | x | x
Brc1ccc(Oc2ccc(Br)cc2Br)c(Br)c1 | x | n | x | x | x | x
C=CCn1c(O)c(C(CC)=NC(C)c2ccccc2)c(=O)[nH]c1=O (stereo unspecified) | n | n | -4.99 | n | 48.8% | n
CCOc1cc(/C=C2/C(=O)NC(=O)N(c3ccc(CC)cc3)C2=O)ccc1OC(=O)c1cccs1 | n | n | -6.63 | n | 59.1% | n
COc1cccc(-c2nn(CCC#N)cc2C(=O)Nc2ccccc2Cl)c1 | n | n | n | n | x | x
C=C(C=O)CC1CC(O)[C@]2(C)OC3CC4OC5C[C@]6(C)O[C@]7(C)CCC8OC9C[C@]%10(C)OC%11C(C)=CC(=O)OC%11CC%10OC9C[C@@H](C)C8OC7CC6O[C@]5(C)CC5OC5C4OC3CC2O1 (stereo partly specified) | n | -7.97 | n | n | x | x
O=C1NC(=O)N(c2ccc(Cl)cc2)C(=O)/C1=C/c1coc2ccc(O)cc2c1=O | n | n | -5.87 | n | 58.6% | n
NC(Cc1nc2ccccc2[nH]1)c1ccc(Cl)cc1 (stereo unspecified) | n | n | n | n | x | x
S=P(NCCSCc1ccccc1)(N1CC1)N1CC1 | x | n | x | x | x | x
CCn1c(P(C)(=O)O)nc2cc(NC(=O)c3ccccc3F)ccc21 | n | n | -12.4 | n | n | n
O=c1cccc2n1CC1CC2CN(Cc2cccc(Cl)c2Cl)C1 (stereo unspecified) | n | n | -5.39 | n | 64.8% | n
COC(=O)COc1ccc(/C=C2\C(=O)NC(=S)N(c3ccc(C)cc3)C2=O)cc1OC | n | n | n | n | x | x
CCCC1(CC(C)C)C(=O)NC(=S)NC1=O | x | n | x | x | x | x
CSc1ncc(CN2CCCC(C(=O)c3ccccc3SC)C2)cn1 (stereo unspecified) | n | n | n | n | x | x
CC1(C)CN(S(=O)(=O)OCC(Cl)(Cl)Cl)C(=O)N1 | n | n | n | n | x | x
SMILES | CHT allo act | TMEM16A act | CHT block | TMEM16A inh | CHT block conf | HEK293 CHT ctr
CN1CCc2nc3sc(C(=O)NC4CC4)c(N)c3cc2C1 | n | n | n | n | x | x
CCCCn1c(O)c(C(C)=NCCCn2ccnc2)c(=O)[nH]c1=O | n | n | n | n | x | x
CC(=O)OCC[N+](C)(C)C | n | -9.65 | -7.46! | n | 25.3% | n
CC(N)C(=O)OC(C)(C)Cc1ccc(Cl)cc1 (stereo unspecified) | n | n | n | n | x | x
CCCC(=O)NC(Oc1ccccc1Cl)C(Cl)(Cl)Cl (stereo unspecified) | n | n | -5.05 | n | n | n
C[C@]12CC[C@H](O)C[C@@H]1CC[C@@H]1[C@@H]2CC[C@]2(C)[C@@H](C(=O)O)C[C@@H]12 | n | n | -13.7 | n | n | n
CC(C)OCCCNC(=O)c1c(N)n(CC2CCCO2)c2nc3ccccc3nc12 (stereo unspecified) | n | n | -5.07 | n | n | n
Brc1ccc2c(c1)C(OC1CN3CCC1CC3)c1ccccc1CS2 (stereo unspecified) | n | n | -6.53 | n | 34.3% | n
Cc1ccc2occ(CN3CC4CC(C3)c3cccc(=O)n3C4)c(=O)c2c1 (stereo unspecified) | n | n | n | n | x | x
Clc1cc(I)cc(Cl)c1NC1=NCCN1 | n | n | -6.99 | n | 6.0% | n
CC(=O)OC(C)(C)/C=C/C(=O)C(C)(O)C1[C@H](O)C[C@@]2(C)C3CC=C4C(CC[C@@H](O)C4(C)C)[C@]3(CO)C(=O)C[C@]12C (stereo partly specified) | 8.67 | n | n | n | x | x
COC(=O)C1=C(c2cc3ccccc3o2)C[C@@H]2CC[C@H]1N2C(=O)N1CCCCC1 | n | n | n | n | x | x
CCCCn1c(=O)c(C(=O)NCc2ccc(Cl)cc2)c(O)c2ccccc21 | n | n | n | n | x | x
Nc1ccc2ccc3cccc[n+]3c2c1 | n | n | n | n | x | x
CSc1ccc(C(=O)C2CCCN(Cc3cnc(SC)nc3)C2)cc1 (stereo unspecified) | n | n | n | 25 | x | x
N=C1c2ccccc2CN1CC(=O)c1ccccc1 | n | n | n | n | x | x
O=C(O)c1cc[c]([Hg][Cl])cc1 | n | n | -6.1 | n | x | x
COC(=O)C1=C(c2cc3ccccc3o2)C[C@@H]2CC[C@H]1N2C(=O)N1CCCC1 | n | n | -6.2 | n | 64.8% | n
CCCCn1c(=O)c(C(=O)Nc2cnccn2)c(O)c2ccccc21 | n | x | n | 100 | x | x
CCc1nc2ccc(N3CCN(C)CC3)cc2nc1CC | n | n | n | n | x | x
CCOc1cc2c(cc1OCC)-n1cccc1C(c1cc(C)c(OC)cc1C)NC2 (stereo unspecified) | n | n | -5.05 | n | n | n
Oc1c(Br)cc(Br)cc1Oc1ccc(Br)cc1Br | n | x | n | 100 | x | x
CCOc1cc2c(cc1OCC)-n1cccc1C(c1ccc(C)cc1C)NC2 (stereo unspecified) | n | n | n | n | x | x
c1ccc2c(CN3CCCCCCC3)c[nH]c2c1 | n | n | -10.5 | n | 2.7% | n
